# Test results published in PMC7862700, “An all-to-all approach to the identification of sequence-specific readers for epigenetic DNA modifications on cytosine”.
# Assays:
# Experiment in all cases: DAPPL (digital affinity profiling via proximity ligation, sequencing); 10 mM Tris-HCl pH 7.5, 50 mM NaCl, 1 mM DTT, 4% glycerol, room temperature, 30 min; GST-TFs on glutathione beads, 16-mer random dsDNA library, 0.1% formaldehyde crosslink after washing; high values mean tight binding
# FEV = biological target: T1, FEV (Homo sapiens, UniProt Q99581 1-238); conditions: protein: recombinant; tags: N-terminal GST; dsDNA, one strand shown
# T1 sequence: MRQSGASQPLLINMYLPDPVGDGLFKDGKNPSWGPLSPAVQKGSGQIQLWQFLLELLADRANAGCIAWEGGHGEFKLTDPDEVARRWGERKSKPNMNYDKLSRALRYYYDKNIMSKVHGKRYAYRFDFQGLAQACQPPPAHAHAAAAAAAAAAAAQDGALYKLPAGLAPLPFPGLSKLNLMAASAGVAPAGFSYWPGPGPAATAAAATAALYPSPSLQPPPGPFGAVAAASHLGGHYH
# Summary of the method: (§1)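 Sequencing on an Illumina NextSeq500 followed washing, crosslinking with 0.1% formaldehyde, proximity ligation (BsaI/T4 ligase, 1 h, 37 °C) and PCR amplification of pools that had been incubated for 30 min at room temperature with 200 nmole of a random double-stranded 16-mer DNA library in Tris/NaCl/DTT/glycerol buffer. Each pool held DNA-barcoded human transcription factors, expressed in yeast as GST fusions and captured on glutathione beads, plus a tag-only sample. Binding signal is a hexamer's read frequency for a factor divided by its frequency in the tag-only sample.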
# ETV5 = ETV5 (Homo sapiens, UniProt P41161 1-510); conditions: protein: recombinant; tags: N-terminal GST; dsDNA, one strand shown
# Summary of the method: as §1
# HSF1 = HSF1 (Homo sapiens, UniProt Q00613 1-529); conditions: protein: recombinant; tags: N-terminal GST; chain copies: 3; dsDNA, one strand shown
# Summary of the method: as §1
# SPIC = biological target: T2, SPIC (Homo sapiens, UniProt Q8N5J4 1-248); conditions: protein: recombinant; tags: N-terminal GST; dsDNA, one strand shown
# T2 sequence: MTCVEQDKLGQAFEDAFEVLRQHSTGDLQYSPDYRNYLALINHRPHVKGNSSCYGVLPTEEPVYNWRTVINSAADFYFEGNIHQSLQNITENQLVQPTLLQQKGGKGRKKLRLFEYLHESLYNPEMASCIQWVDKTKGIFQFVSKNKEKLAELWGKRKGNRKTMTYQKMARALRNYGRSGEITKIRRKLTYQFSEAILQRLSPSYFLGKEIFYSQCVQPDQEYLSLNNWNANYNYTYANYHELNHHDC
# Summary of the method: as §1
# ELF4 = ELF4 (Homo sapiens, UniProt Q99607 1-663); conditions: protein: recombinant; tags: N-terminal GST; dsDNA, one strand shown
# Summary of the method: as §1
# ELK4 = biological target: T3, ELK4 (Homo sapiens, UniProt P28324-2 1-405); conditions: protein: recombinant; tags: N-terminal GST; dsDNA, one strand shown
# T3 sequence: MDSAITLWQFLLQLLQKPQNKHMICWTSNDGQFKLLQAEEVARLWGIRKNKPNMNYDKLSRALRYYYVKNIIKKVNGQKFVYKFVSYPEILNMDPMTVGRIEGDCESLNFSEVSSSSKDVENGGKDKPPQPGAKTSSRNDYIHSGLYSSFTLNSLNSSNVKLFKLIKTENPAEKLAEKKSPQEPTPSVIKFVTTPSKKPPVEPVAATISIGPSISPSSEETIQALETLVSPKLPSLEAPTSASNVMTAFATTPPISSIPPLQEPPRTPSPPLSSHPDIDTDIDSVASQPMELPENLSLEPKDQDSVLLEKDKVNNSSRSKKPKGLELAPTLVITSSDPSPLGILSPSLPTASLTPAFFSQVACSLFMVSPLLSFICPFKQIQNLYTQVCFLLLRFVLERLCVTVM
# Summary of the method: as §1
# ETV2 = biological target: T4, ETV2 (Homo sapiens, UniProt O00321 1-342); conditions: protein: recombinant; tags: N-terminal GST; dsDNA, one strand shown
# T4 sequence: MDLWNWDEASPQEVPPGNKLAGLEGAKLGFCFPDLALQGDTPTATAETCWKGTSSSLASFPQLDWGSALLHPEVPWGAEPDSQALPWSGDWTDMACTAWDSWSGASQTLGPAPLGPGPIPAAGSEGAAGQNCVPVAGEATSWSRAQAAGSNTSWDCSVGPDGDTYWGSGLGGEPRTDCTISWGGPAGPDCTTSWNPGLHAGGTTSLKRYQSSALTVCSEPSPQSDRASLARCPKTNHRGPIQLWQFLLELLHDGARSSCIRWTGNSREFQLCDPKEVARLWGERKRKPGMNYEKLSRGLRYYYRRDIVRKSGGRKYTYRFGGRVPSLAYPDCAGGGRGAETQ
# Summary of the method: as §1
# ELF3 = biological target: T5, ELF3 (Homo sapiens, UniProt P78545 1-371); conditions: protein: recombinant; tags: N-terminal GST; dsDNA, one strand shown
# T5 sequence: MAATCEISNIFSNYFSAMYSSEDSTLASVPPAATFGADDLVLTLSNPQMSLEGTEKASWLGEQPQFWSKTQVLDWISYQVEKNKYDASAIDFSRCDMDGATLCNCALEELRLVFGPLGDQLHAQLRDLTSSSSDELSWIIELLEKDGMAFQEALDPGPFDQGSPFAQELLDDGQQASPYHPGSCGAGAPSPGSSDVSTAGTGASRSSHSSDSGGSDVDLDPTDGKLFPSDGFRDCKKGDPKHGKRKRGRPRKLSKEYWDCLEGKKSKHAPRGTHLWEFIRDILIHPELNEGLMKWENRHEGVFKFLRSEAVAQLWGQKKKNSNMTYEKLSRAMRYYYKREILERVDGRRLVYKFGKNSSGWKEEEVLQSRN
# Summary of the method: as §1
# CRX = CRX (Homo sapiens, UniProt O43186 1-299); conditions: protein: recombinant; tags: N-terminal GST; dsDNA, one strand shown
# Summary of the method: as §1
# ETV1 = ETV1 (Homo sapiens, UniProt P50549 1-477); conditions: protein: recombinant; tags: N-terminal GST; dsDNA, one strand shown
# Summary of the method: as §1
# ERF = biological target: T6, ERF (Homo sapiens, UniProt P50548 1-548); conditions: protein: recombinant; tags: N-terminal GST; dsDNA, one strand shown
# T6 sequence: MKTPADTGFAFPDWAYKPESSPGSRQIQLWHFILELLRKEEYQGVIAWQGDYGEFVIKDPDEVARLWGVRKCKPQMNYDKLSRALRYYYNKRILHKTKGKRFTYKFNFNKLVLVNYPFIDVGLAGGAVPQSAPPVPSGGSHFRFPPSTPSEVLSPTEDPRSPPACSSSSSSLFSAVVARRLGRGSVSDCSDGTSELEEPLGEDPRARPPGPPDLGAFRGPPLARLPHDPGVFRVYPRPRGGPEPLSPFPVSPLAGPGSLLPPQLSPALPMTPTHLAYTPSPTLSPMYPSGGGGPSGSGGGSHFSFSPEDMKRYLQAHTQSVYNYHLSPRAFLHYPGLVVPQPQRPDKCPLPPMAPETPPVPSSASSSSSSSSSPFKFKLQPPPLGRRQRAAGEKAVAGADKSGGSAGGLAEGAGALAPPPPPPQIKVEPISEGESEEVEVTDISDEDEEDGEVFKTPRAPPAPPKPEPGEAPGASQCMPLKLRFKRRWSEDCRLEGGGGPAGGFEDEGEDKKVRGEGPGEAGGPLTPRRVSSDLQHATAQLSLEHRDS
# Summary of the method: as §1
# ETV3L = biological target: T7, ETV3L (Homo sapiens, UniProt Q6ZN32 1-361); conditions: protein: recombinant; tags: N-terminal GST; dsDNA, one strand shown
# T7 sequence: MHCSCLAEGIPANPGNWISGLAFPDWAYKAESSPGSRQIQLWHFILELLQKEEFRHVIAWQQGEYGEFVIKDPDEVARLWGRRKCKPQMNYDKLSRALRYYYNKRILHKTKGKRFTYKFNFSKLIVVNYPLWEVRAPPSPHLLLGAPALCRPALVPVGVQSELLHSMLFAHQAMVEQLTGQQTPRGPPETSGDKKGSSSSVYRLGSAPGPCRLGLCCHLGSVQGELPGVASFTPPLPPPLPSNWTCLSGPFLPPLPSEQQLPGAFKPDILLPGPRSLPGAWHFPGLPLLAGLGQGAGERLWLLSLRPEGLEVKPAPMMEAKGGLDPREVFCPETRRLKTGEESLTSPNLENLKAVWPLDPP
# Summary of the method: as §1
# ETS2 = biological target: T8, ETS2 (Homo sapiens, UniProt P15036 1-469); conditions: protein: recombinant; tags: N-terminal GST; dsDNA, one strand shown
# T8 sequence: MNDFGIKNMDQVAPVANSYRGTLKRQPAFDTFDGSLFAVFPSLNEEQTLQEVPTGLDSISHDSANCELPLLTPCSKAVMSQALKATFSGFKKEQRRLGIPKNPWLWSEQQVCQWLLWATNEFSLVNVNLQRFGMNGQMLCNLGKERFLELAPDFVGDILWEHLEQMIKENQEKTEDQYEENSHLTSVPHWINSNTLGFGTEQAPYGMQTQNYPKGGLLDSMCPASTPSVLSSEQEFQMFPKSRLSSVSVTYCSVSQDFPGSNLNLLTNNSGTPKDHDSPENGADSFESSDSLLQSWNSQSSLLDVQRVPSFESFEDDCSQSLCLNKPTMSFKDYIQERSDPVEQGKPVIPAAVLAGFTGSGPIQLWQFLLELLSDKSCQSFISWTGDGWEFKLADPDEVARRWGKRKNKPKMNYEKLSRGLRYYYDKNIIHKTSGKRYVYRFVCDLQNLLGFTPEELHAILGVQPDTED
# Summary of the method: as §1
# SPDEF = biological target: T9, SPDEF (Homo sapiens, UniProt O95238 1-335); conditions: protein: recombinant; tags: N-terminal GST; dsDNA, one strand shown
# T9 sequence: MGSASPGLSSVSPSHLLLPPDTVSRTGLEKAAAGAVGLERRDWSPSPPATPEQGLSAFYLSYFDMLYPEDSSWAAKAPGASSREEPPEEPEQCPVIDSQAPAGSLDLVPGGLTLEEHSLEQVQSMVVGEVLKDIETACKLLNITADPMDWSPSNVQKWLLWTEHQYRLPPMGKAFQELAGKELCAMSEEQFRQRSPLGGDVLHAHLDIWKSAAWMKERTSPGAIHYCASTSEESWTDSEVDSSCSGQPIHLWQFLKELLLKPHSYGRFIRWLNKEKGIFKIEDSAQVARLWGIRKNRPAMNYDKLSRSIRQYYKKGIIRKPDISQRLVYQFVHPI
# Summary of the method: as §1
# ETV7 = biological target: T10, ETV7 (Homo sapiens, UniProt Q9Y603 1-341); conditions: protein: recombinant; tags: N-terminal GST; dsDNA, one strand shown
# T10 sequence: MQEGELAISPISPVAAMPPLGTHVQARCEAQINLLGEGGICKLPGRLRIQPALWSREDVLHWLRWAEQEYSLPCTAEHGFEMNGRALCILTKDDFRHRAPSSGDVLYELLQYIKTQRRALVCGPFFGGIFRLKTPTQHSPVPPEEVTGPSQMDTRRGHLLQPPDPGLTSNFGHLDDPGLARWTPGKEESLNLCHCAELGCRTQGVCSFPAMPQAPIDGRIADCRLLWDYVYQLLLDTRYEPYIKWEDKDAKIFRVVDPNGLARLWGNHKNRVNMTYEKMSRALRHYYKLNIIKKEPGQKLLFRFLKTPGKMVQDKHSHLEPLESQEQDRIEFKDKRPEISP
# Summary of the method: as §1
# ELF5 = biological target: T11, ELF5 (Homo sapiens, UniProt Q9UKW6-2 1-255); conditions: protein: recombinant; tags: N-terminal GST; dsDNA, one strand shown
# T11 sequence: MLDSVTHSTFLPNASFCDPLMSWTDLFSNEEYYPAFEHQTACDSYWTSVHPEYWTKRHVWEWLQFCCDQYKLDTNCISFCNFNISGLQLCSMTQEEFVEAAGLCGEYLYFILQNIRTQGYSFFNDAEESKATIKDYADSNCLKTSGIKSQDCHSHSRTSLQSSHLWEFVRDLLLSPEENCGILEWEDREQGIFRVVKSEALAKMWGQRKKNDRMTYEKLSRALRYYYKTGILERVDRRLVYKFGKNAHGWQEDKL
# Summary of the method: as §1
# ETV3 = biological target: T12, ETV3 (Homo sapiens, UniProt P41162-2 1-143); conditions: protein: recombinant; tags: N-terminal GST; dsDNA, one strand shown
# T12 sequence: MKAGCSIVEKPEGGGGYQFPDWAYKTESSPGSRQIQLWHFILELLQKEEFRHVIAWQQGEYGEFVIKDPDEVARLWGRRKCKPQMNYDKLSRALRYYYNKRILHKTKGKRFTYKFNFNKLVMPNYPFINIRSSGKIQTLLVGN
# Summary of the method: as §1
# ETV6 = ETV6 (Homo sapiens, UniProt P41212 1-452); conditions: protein: recombinant; tags: N-terminal GST; dsDNA, one strand shown
# Summary of the method: as §1
# Chain of ELF4 (Q99607 whole entry): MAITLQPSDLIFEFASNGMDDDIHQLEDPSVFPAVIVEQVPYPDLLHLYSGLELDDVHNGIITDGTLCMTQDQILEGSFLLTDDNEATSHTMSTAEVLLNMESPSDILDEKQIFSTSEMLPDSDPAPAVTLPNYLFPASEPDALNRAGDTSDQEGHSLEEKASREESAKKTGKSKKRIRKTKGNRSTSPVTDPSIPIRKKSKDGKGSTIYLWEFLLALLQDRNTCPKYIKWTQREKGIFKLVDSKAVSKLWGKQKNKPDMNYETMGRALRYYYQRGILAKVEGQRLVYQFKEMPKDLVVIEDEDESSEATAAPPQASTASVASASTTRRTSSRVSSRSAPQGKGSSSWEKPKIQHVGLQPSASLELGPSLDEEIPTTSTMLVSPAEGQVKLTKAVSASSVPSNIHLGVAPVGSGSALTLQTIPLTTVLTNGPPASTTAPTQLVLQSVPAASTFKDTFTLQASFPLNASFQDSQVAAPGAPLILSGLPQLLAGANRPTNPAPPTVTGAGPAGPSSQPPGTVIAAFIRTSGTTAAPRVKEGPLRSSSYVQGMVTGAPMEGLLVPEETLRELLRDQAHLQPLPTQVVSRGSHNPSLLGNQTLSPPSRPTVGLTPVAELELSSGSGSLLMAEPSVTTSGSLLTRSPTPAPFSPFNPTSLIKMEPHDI
# Chain of ETV1 (P50549 whole entry): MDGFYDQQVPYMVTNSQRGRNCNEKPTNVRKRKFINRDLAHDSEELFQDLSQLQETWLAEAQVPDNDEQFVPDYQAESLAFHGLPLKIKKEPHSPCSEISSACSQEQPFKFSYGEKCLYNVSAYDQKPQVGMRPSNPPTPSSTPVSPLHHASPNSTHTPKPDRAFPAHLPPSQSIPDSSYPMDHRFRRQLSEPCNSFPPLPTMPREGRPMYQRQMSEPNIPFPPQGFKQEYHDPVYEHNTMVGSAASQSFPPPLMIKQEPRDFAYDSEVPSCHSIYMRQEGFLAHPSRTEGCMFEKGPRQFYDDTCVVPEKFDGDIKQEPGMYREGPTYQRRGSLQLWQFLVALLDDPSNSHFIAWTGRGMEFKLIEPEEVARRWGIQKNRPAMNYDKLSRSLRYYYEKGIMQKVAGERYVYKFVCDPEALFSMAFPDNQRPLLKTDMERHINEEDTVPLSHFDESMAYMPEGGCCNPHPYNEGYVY
# Chain of HSF1 (Q00613 whole entry): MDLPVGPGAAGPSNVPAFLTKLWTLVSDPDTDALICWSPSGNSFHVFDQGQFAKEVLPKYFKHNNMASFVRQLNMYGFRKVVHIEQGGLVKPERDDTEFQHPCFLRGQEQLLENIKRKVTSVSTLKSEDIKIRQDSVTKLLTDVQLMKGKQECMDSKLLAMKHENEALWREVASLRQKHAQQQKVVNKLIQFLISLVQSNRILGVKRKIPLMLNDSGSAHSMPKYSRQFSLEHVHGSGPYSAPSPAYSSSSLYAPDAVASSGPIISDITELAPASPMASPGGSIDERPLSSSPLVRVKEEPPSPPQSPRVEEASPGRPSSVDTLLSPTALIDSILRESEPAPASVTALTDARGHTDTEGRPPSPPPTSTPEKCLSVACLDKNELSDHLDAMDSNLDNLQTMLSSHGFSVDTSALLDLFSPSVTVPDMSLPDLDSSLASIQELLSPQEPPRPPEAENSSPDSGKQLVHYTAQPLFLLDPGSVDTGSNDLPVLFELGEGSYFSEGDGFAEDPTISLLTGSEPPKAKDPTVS
# Chain of CRX (O43186 whole entry): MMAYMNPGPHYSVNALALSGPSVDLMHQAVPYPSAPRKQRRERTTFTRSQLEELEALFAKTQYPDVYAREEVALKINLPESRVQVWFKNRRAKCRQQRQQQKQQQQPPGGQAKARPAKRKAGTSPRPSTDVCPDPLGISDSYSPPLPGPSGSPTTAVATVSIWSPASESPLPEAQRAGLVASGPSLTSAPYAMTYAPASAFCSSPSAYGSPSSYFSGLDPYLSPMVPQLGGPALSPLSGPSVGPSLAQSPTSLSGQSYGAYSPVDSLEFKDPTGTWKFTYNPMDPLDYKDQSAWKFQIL
# Chain of ETV5 (P41161 whole entry): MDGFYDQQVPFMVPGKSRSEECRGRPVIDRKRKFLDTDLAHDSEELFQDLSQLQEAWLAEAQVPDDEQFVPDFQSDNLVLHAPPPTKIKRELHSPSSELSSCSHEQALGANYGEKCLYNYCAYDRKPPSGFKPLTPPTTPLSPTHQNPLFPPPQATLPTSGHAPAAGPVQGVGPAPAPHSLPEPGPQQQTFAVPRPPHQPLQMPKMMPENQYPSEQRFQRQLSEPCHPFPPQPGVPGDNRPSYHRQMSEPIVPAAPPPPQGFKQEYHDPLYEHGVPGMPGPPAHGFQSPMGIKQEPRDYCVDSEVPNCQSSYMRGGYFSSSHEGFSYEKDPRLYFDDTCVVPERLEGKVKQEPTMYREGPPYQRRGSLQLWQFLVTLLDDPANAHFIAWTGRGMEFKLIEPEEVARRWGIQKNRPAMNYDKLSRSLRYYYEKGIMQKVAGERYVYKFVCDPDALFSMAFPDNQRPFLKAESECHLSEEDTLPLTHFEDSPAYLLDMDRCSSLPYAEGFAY
# Chain of ETV6 (P41212 whole entry): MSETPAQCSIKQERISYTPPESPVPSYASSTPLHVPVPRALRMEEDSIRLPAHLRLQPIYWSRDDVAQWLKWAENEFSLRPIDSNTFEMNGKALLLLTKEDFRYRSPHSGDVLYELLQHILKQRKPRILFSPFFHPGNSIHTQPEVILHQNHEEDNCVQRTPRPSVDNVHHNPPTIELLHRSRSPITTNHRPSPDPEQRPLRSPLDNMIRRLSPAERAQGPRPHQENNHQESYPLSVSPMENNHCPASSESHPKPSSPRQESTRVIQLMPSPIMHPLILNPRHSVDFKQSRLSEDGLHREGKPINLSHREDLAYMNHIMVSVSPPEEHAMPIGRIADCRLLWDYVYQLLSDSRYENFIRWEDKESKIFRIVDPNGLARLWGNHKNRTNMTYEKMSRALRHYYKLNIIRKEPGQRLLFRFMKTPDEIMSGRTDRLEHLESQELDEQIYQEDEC
sequence,measurement,setting,value
TACGCA,binding signal,FEV,"1.16 fold enrichment (6-mer frequency, TF over GST control)"
same,binding signal,ETV5,"1.21 fold enrichment (6-mer frequency, TF over GST control)"
same,binding signal,HSF1,"1.06 fold enrichment (6-mer frequency, TF over GST control)"
same,binding signal,SPIC,"1.16 fold enrichment (6-mer frequency, TF over GST control)"
same,binding signal,ELF4,"1.23 fold enrichment (6-mer frequency, TF over GST control)"
same,binding signal,ELK4,"1.12 fold enrichment (6-mer frequency, TF over GST control)"
same,binding signal,ETV2,"1.15 fold enrichment (6-mer frequency, TF over GST control)"
same,binding signal,ELF3,"1.19 fold enrichment (6-mer frequency, TF over GST control)"
same,binding signal,CRX,"1.21 fold enrichment (6-mer frequency, TF over GST control)"
same,binding signal,ETV1,"1.25 fold enrichment (6-mer frequency, TF over GST control)"
same,binding signal,ERF,"1.28 fold enrichment (6-mer frequency, TF over GST control)"
same,binding signal,ETV3L,"1.12 fold enrichment (6-mer frequency, TF over GST control)"
same,binding signal,ETS2,"1.2 fold enrichment (6-mer frequency, TF over GST control)"
same,binding signal,SPDEF,"1.16 fold enrichment (6-mer frequency, TF over GST control)"
same,binding signal,ETV7,"1.12 fold enrichment (6-mer frequency, TF over GST control)"
same,binding signal,ELF5,"1.11 fold enrichment (6-mer frequency, TF over GST control)"
same,binding signal,ETV3,"1.1 fold enrichment (6-mer frequency, TF over GST control)"
same,binding signal,ETV6,"1.18 fold enrichment (6-mer frequency, TF over GST control)"
